Active and inactive are the calls of the source.
What was measured:
[1] = optical density shifts of acrAB sulA E. coli – strain DRC41, OD650, 48 h, E. coli filamentation inducer project, primary screen (AID 1152); conditions: higher = more signal, called active from +8 up or from −8 down;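 note: E. coli MC1000 strain DRC41 lacking acrAB efflux pump and sulA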
[2] = probe aLefty1 binding on compound microarray – biochemical, small-molecule microarray, 635/667 nm fluorescence, primary screen (AID 1153); conditions: higher = more signal;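 note: score merges spot fluorescence with signal-to-noise ratio from the scanned slide images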
[3] = plasmodial surface anion channel blockers, osmotic lysis – cell-based, P. falciparum Indochina, OD700, 1 h, primary screen (AID 1154); conditions: P. falciparum Indochina infected RBC osmotic lysis, higher = more signal, called active from +8 up or from −8 down
[4] = plasmodial surface anion channel blockers, osmotic lysis – cell-based, P. falciparum Indochina, OD700, 2 h, primary screen (AID 1155);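 note: lysis reports solute entry through the parasite surface anion channel PSAC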; conditions: P. falciparum Indochina infected erythrocytes, higher = more signal, called active from +8 up or from −8 down
[5] = changes in parasitized red cell lysis, either direction – P. falciparum Indochina, OD700, 3 h, PSAC antagonist project, primary screen (AID 1156); conditions: P. falciparum-infected erythrocytes, osmotic lysis, higher = more signal, called active from +8 up or from −8 down
[6] = plasmodial surface anion channel blockers, osmotic lysis – cell-based, P. falciparum Indochina, OD700, 18 h, primary screen (AID 1157); conditions: P. falciparum Indochina infected erythrocytes, osmotic lysis OD700, 18 h; higher = more signal, called active from +8 up or from −8 down
[7] = S6 kinase pathway phospho-S6 level changes – cell-based, A549, cytoblot, luminescence, serum-stimulated, primary screen (AID 1158); conditions: 5 h, higher = more signal;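 note: serum-stimulated A549 lung adenocarcinoma cells; signal is phosphorylated S6 detected by cytoblot immunostaining with HRP secondary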
[8] = biological target: NADPH oxidase 2 (Homo sapiens) (UniProt P04839); assay: compounds shifting NOX2 Amplex Red fluorescence – cell-based, HEK293-NOX2, PMA-stimulated, NOX inhibitor project, primary screen (AID 1159); conditions: 45 min, higher = more signal, called active from +8 up or from −8 down; note: test concentration not given here
NADPH oxidase 2 (Homo sapiens), sequence (P04839 whole entry, looked up): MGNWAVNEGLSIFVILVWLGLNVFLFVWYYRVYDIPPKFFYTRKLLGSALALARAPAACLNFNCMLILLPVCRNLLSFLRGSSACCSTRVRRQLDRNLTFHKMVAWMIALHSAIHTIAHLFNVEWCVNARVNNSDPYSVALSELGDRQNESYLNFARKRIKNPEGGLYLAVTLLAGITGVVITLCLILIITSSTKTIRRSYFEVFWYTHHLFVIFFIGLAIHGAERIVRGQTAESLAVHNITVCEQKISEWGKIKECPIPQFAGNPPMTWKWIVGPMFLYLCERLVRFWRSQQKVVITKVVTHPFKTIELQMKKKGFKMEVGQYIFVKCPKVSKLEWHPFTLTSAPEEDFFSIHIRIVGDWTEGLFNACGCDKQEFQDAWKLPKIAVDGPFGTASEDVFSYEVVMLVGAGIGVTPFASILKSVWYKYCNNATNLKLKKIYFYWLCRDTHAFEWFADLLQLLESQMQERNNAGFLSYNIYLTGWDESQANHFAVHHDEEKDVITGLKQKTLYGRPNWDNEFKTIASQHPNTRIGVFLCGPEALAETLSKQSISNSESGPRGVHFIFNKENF

[9] = biological target: NADPH oxidase 4 (Homo sapiens) (UniProt Q9NPH5); assay: compounds shifting NOX4 Amplex Red fluorescence – cell-based, HEK293-NOX4, tetracycline-induced, NOX inhibitor project, primary screen (AID 1160); conditions: HEK293-NOX4, Amplex Red H2O2 fluorescence, 45 min; higher = more signal, called active from +8 up or from −8 down
NADPH oxidase 4 (Homo sapiens), sequence (Q9NPH5 whole entry, looked up): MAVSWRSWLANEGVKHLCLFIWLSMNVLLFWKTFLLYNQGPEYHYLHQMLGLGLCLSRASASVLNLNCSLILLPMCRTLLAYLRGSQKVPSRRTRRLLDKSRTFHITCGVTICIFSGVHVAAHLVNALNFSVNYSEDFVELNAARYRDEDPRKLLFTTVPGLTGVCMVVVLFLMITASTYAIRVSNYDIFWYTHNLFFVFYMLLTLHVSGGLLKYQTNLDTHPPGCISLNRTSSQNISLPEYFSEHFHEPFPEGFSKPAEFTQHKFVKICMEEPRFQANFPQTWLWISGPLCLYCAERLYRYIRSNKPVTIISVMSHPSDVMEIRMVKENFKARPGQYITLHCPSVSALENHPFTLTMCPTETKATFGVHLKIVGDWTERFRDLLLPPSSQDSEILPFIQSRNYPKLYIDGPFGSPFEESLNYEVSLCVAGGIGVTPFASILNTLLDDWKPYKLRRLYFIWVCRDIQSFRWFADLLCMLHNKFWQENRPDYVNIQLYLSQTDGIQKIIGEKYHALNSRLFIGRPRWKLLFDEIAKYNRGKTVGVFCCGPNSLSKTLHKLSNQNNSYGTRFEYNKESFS

[10] = biological target: NADPH oxidase 5 (Homo sapiens) (UniProt Q96PH1); assay: compounds shifting NOX5 Amplex Red fluorescence – cell-based, HEK293-NOX5, NOX inhibitor project, primary screen (AID 1161); conditions: HEK293-NOX5, ionomycin, 45 min, higher = more signal
NADPH oxidase 5 (Homo sapiens), sequence (Q96PH1 whole entry, looked up): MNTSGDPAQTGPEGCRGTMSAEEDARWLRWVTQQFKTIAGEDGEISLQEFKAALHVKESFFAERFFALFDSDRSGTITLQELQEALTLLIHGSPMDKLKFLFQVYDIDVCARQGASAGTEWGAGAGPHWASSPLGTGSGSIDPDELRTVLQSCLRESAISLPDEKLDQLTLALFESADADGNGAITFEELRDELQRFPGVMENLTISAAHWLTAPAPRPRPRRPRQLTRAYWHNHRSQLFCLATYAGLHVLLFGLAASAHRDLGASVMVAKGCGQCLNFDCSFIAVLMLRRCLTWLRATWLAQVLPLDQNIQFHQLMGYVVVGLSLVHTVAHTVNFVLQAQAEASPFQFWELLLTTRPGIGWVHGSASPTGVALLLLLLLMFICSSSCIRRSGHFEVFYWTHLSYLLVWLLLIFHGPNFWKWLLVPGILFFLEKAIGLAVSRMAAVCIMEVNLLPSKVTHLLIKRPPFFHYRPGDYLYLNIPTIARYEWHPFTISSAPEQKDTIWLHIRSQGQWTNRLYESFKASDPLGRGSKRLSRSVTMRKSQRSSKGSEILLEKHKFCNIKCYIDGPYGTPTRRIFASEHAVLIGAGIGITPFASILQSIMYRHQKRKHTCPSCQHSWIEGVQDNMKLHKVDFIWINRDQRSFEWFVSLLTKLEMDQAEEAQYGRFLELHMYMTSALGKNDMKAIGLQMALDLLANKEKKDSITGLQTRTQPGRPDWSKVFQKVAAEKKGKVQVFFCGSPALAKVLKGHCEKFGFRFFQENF

Row | Compound | z-score [1] | composite z-score [2] | z-score [3] | z-score [4] | z-score [5] | z-score [6] | z-score [7] | z-score [8] | z-score [9] | z-score [10]
1 | Cc1ccc([C@H]2C(C(=O)O)=C[C@@H](C(C)C)N2S(=O)(=O)c2ccc(C)cc2)cc1 | -1.01 (inactive) | 0.121 | 0.297 (inactive) | 0.711 (inactive) | -0.539 (inactive) | 0.734 (inactive) | -0.365 | 0.79 (inactive) | -1.06 (inactive) | -0.32
2 | OCCCc1cc[n+](Cc2cccc(OC(F)(F)F)c2)cc1 | -0.123 (inactive) | 0.363 | 0.514 (inactive) | 0.816 (inactive) | 1.54 (inactive) | 0.916 (inactive) | 0.211 | 0.972 (inactive) | -0.285 (inactive) | 0.384
3 | O=C1C2C=CC(C(O)c3ccc(-c4ccccc4)s3)N(Nc3ccccc3F)C2C(=O)N1c1ccccc1 (stereo not given) | -1.69 (inactive) | 0.282 | 4.17 (inactive) | 1.66 (inactive) | 0.8 (inactive) | 1.27 (inactive) | -0.501 | -0.49 (inactive) | -4.68 (inactive) | -3.41
4 | C=CCC(OC(C)=O)[C@@H]1[C@@H](N(Cc2cc3ccccc3o2)C(=O)c2cccc3ccccc23)c2cc(OCCCO)ccc2N1C(=O)Cc1ccc(OC)cc1 (stereo not given in full) | -0.901 (inactive) | -0.195 | 1.7 (inactive) | 0.923 (inactive) | 1.66 (inactive) | 0.629 (inactive) | 0.907 | -1.79 (inactive) | -0.428 (inactive) | -1.57
5 | C=CCN1Cc2ccccc2C[C@]2(N=C(c3ccc(OCCCO)cc3)O[C@@H]2c2ccccc2)C1=O | 1.35 (inactive) | 0.32 | 24.3 (active) | 12.6 (active) | -0.0845 (inactive) | 1.93 (inactive) | 1.95 | -2.9 (inactive) | 0.272 (inactive) | -2.7
6 | O=S(=O)(NCCCO)c1ccc(Br)cc1 | 0.949 (inactive) | 0.103 | 0.168 (inactive) | -0.852 (inactive) | -1.21 (inactive) | -1.71 (inactive) | 0.679 | -1.2 (inactive) | -0.0431 (inactive) | 0.102
7 | COc1ccc(C(O)C2C=CC3C(=O)N(c4ccccc4)C(=O)C3N2Nc2ccccc2)c2ccccc12 (stereo not given) | -0.831 (inactive) | 0.318 | 6.65 (inactive) | 1.75 (inactive) | 0.303 (inactive) | 1.34 (inactive) | -0.654 | -1.48 (inactive) | -3.15 (inactive) | -2.57
8 | O=C1OCC=C[C@H]2OC34C=CCN(c5ccc(Cl)cc5)C(=O)[C@H]3N(CCCO)C(=O)[C@@H]4[C@@H]12 (stereo not given in full) | 0.657 (inactive) | -0.128 | 0.204 (inactive) | -0.531 (inactive) | -0.172 (inactive) | -1.41 (inactive) | 0.808 | 0.846 (inactive) | -0.895 (inactive) | 2.6
9 | C=CCOC(=O)[C@H]1[C@@H]2C(=O)O[C@@H](c3ccccc3)[C@@H](c3ccccc3)N2[C@@H](c2ccc(OCCOC(=O)[C@H]3C[C@H]4C(=O)N[C@@H](CCCC[N+](C)(C)C)C(=O)N4[C@H]3c3ccc(O)cc3)cc2)[C@]12C(=O)Nc1ccccc12 | 0.0787 (inactive) | 0.206 | -2.12 (inactive) | -1.12 (inactive) | 0.857 (inactive) | -1.95 (inactive) | -0.327 | 2.39 (inactive) | 0.928 (inactive) | 0.96
10 | [N-]=[N+]=NCc1ccccc1[C@H]1OC(c2ccc(OCCCO)cc2)=N[C@@]1(Cc1ccccc1)C(=O)NCC(O)CO (stereo not given in full) | -0.112 (inactive) | 1.61 | 25.4 (active) | 12.1 (active) | 1.87 (inactive) | 1.67 (inactive) | -0.09 | 0.046 (inactive) | 0.497 (inactive) | -0.796
11 | COCCOC(=O)N1C(=O)[C@@]2(c3ccccc31)[C@H](C(=O)N1CCCCCCC1)[C@H]1C(=O)O[C@H](c3ccccc3)[C@H](c3ccccc3)N1[C@@H]2c1ccccc1OCCO | -0.946 (inactive) | 2.79 | 1.49 (inactive) | 0.529 (inactive) | 0.537 (inactive) | 0.49 (inactive) | -0.408 | 0.966 (inactive) | 0.739 (inactive) | 1.24
12 | C=C[C@H](C)[C@H](O)c1ccc(OCCO)cc1 | 1.05 (inactive) | -0.553 | 1.09 (inactive) | 0.521 (inactive) | 1.62 (inactive) | 0.402 (inactive) | 0.156 | 0.218 (inactive) | -0.187 (inactive) | -0.112
13 | C=CCOC(=O)[C@@H]1[C@H]2C(=O)O[C@H](c3ccccc3)[C@H](c3ccccc3)N2[C@H](c2ccc(OCCOC(=O)[C@H]3C[C@H]4C(=O)N[C@@H](CCCC[N+](C)(C)C)C(=O)N4[C@H]3c3cccc(OCCO)c3)cc2)[C@@]12C(=O)Nc1ccc(I)cc12 | -0.398 (inactive) | 0.173 | 7.62 (inactive) | 2.35 (inactive) | 1.59 (inactive) | 1.28 (inactive) | 0.0621 | 1.68 (inactive) | 0.615 (inactive) | 1.33
14 | COc1ccc([Si](C)(C)[C@H]2[C@H](CC(=O)N3CCC[C@H]3CO)O[C@@]3(C(=O)N(c4ccccc4)c4ccccc43)[C@@H]2C)cc1 | 3.01 (inactive) | 0.228 | 1.84 (inactive) | -0.132 (inactive) | -0.0926 (inactive) | -0.284 (inactive) | 1.48 | 1.44 (inactive) | 1.46 (inactive) | 1.96
15 | COc1cc(CO)cc(I)c1O[C@H]1C=C(C(=O)NCCO)C[C@@H](N(CCc2cccc(F)c2)C(=O)CCC2CCCC2)[C@@H]1O | -0.429 (inactive) | 0.437 | 16.3 (active) | 3.94 (inactive) | 4.42 (inactive) | 1.53 (inactive) | -0.165 | 1.47 (inactive) | 0.145 (inactive) | -2.23
16 | CC(C)(C)OC(=O)CC[C@@]1(C(N)=O)N=C(c2ccc(OCCCO)cc2)O[C@@H]1c1ccccc1N=[N+]=[N-] | 1.3 (inactive) | 0.224 | 30.8 (active) | 31.3 (active) | 2.05 (inactive) | 2.73 (inactive) | -0.207 | 1.57 (inactive) | -0.154 (inactive) | -1.44
17 | CCCC[C@H]1C[C@@H]1[C@@H]1N(P(=O)(c2ccccc2)c2ccccc2)[C@](CO)(c2ccccc2)CC12CC2 | -2.52 (inactive) | 0.394 | 4.95 (inactive) | 0.761 (inactive) | 2.01 (inactive) | 0.985 (inactive) | 0.353 | -0.339 (inactive) | 1.08 (inactive) | -2.29
18 | C[C@]1(C(=O)NCC(F)(F)F)c2ccccc2C(=O)N(Cc2cc(F)cc(C(F)(F)F)c2)[C@H]1c1ccc(CO)cc1 | -0.436 (inactive) | -0.355 | 4.43 (inactive) | -0.263 (inactive) | 2.21 (inactive) | -0.682 (inactive) | 2.24 | -0.779 (inactive) | -2.9 (inactive) | -3.61
